# Source: PubChem BioAssay (The Scripps Research Institute Molecular Screening Center)
# Shown are actives, neighbours in structure and some others; about 5.7% of the full set was active somewhere.
# AHR activator = human AHR activation; activation, % at 5 µM; AHR-responsive luciferase reporter cells, luminescence; AID 2796; 2.5% of 320,000 active; P35869; in the data active = activation above about 47%;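 also: 0% = vehicle wells and 100% = reference agonist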
# hcDAF-12 act = activators of H. contortus DAF-12 nuclear receptor; 1.4% of 370,000 active; activation, % at 6.8 µM; AID 652067; HEK293 hcDAF-12 lit1-tk-luc reporter, luminescence; 0% DMSO, 100% Δ7-dafachronic acid;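 active = activation above the mean of all tested compounds plus 3 SD, cut at about 5.5% in these data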;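 also: 100% = response to 3 µM Δ7-dafachronic acid high control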
# DAX1 inh-1 = inhibitors of human orphan nuclear receptor DAX1 (NR0B1); 0.99% of 340,000 active; P51843; HEK293 Gal4-DAX1 luciferase reporter, luminescence; inhibition, % at 6.75 µM; AID 504766;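 active = inhibition above the mean over all tested compounds plus 3 SD, cut at about 4.2% in these data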;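 also: 0% = DAX1-transfected cells with DMSO and 100% = empty-vector control cells with DMSO; inhibition shows as a rise in luminescence from relieved DAX1 repression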
# Target sequence (P51843 207-470 limits assumed): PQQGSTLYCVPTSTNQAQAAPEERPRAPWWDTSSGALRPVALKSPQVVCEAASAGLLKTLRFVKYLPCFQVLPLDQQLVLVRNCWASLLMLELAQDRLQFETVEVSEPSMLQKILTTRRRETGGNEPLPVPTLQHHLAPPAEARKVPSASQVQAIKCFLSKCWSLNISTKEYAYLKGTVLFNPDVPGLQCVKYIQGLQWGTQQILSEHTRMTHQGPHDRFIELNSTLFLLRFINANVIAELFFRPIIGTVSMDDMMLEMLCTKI
# DAX1 inh-2 = inhibitors of DAX1 repression of SF-1 activated StAR promoter | HEK293T StAR-luciferase reporter, SF-1/DAX-1 repression relief | inhibition, % at 6.8 µM | 1.1% of 370,000 active;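 active = inhibition above the mean over all tested compounds plus 3 SD, cut at about 3.6% in these data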;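 also: 0% = DAX-1 cells with DMSO and 100% = cells lacking DAX-1 with DMSO; higher inhibition means more luminescence from relief of DAX-1 repression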
# ssDAF12 agonist = activates DAF-12 receptor from parasite S. stercoralis. HEK293 ssDAF-12/GRIP1 lit1-tk-luc reporter, luminescence; % of 3 µM dafachronic acid response. activation, % at 6.8 µM. 1% of 370,000 active. AID 652126;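 active = activation above the mean over all tested compounds plus 3 SD, cut at about 0.9% in these data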;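 also: 0% = DMSO-only wells and 100% = 3 µM delta7-dafachronic acid wells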
# hgDAF-12 ag = hgDAF-12 agonism, primary luciferase screen; AID 687014; activation, % at 6.8 µM; HEK293 GAL4-hgDAF12 UAS-luciferase reporter, agonist luminescence; normalized to butyrate control; 1.8% of 370,000 active;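 active = activation above a cutoff set at the mean of all screened compounds plus 3 SD, cut at about 10% in these data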;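 also: 0% = DMSO wells and 100% = sodium butyrate wells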
# LXRb hcDAF ctr = activates human LXR-beta, counter-screen for hcDAF-12 agonists | 3,400 tested, under 10 active | activation, % at 6.8 µM | HEK293 Gal4-LXR tk-luc reporter, luminescence, 24 h; normalized: DMSO 0%, positive control 100% | shares compounds with hcDAF-12 act;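 active = mean percent activation of the reporter above a cutoff set as the average over tested compounds plus their standard deviation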
# hcDAF12 ag = confirmation of H. contortus DAF-12 agonists; shares compounds with hcDAF-12 act; 61% of 3,400 active; HEK293 hcDAF-12 lit1-tk-luc reporter, luminescence; % of Δ7-dafachronic acid response; activation, % at 6.8 µM; AID 743032;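 active = mean activation across triplicate tests above the threshold derived from the earlier primary screen, cut at about 5.5% in these data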;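 also: 0% = DMSO only wells and 100% = 3 µM Δ7-dafachronic acid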
# The depositor's hits bear a star; nt = no result shown.
SMILES,AHR activator,hcDAF-12 act,DAX1 inh-1,DAX1 inh-2,ssDAF12 agonist,hgDAF-12 ag,LXRb hcDAF ctr,hcDAF12 ag
Cc1cccn2c(=O)c(/C=C(\C#N)C(N)=O)c(N3CCN(Cc4ccc5c(c4)OCO5)CC3)nc12,-3.7,-4.5,-2.6,-0.7,-1.4,-5.7,nt,nt
COC(=O)CCS(=O)(=O)c1cc(Cl)ccc1Cl,-1.9,-1.3,2.2,-0.3,-0.3,-1.6,nt,nt
COC(=O)CCc1c[nH]c2ccc([N+](=O)[O-])cc12,nt,-2.3,-0.3,-2.5,-0.4,0.2,nt,nt
COc1ccc(CNC(=O)Cc2c(C(=O)O)[nH]c3ccccc23)c(OC)c1,11.8,6.9*,0.9,0.3,1.9*,1.1,-0.4,1.9
Cc1cccc(NC(=S)Nc2cccc3ccccc23)c1,63.1*,7.2*,0.6,-0.5,1.4*,5.0,0.1,10.6*
COc1cc2c(cc1NC(=O)COCC(=O)O)oc1ccccc12,nt,1.8,-0.3,-0.2,-0.7,-0.6,nt,nt
CCN(CC)CCCn1c2c(c(SCC(=O)Nc3cccc(C(C)=O)c3)nc1=O)CCC2,-1.0,1.5,-0.7,1.0,-0.6,0.5,nt,nt
O=C(c1cc(-c2cccc(O)c2)on1)N1CCCCCC1,-10.8,3.7,3.1,2.1,0.6,8.9,nt,nt
Cc1cc2nc(-c3ccccc3)c(CC3CCCCC3)n2c(C)c1Br,nt,6.9*,nt,3.5,0.9*,3.8,-0.2,2.9
Cn1ccnc1SCC(=O)c1ccc(Br)cc1,7.5,-0.3,0.9,-0.2,-0.6,2.5,nt,nt
COC(=O)[C@]12C[C@H](CC(=O)NCc3ccccc3)C(=O)N(Cc3cccc4ccccc34)C1=C[C@H](C(C)C)O[C@@H]2C1CC1,nt,-0.5,nt,-1.4,-1.4,4.4,nt,nt
Cc1ccc(NC(=O)Nc2cccs2)c(Cl)c1,23.3,0.7,-0.8,-0.9,-0.4,5.5,nt,nt
COc1cc(C(C#N)N2N=C(c3ccccc3)CC2c2ccccc2)ccc1O (configuration not stated),38.4,7.9*,1.4,1.3,1.4*,12.4*,0.0,2.9
COc1ccc2cc(C3C(C#N)=C(N)OC(C)=C3C(C)=O)c(Cl)nc2c1 (configuration not stated),13.8,0.4,-0.3,-0.2,-0.5,0.3,nt,nt
Cc1ccc(-c2nc3cc(C)c(Br)c(C)n3c2CC2CCCCC2)cc1,nt,7.7*,nt,1.5,1.7*,6.9,-0.2,3.7
COc1ccc(/C=C\c2nc(=O)c3ccccc3o2)cc1,nt,7.2*,-0.9,4.2*,0.5,19.4*,1.4,10.8*
CC(=NNC(=S)SCc1ccccc1)c1ccccn1,nt,-1.1,0.6,-0.6,-0.8,-3.3,nt,nt
CC(=O)c1ccc(N2Cc3ccccc3C2=NC(=O)c2cccs2)cc1,-3.5,6.6*,0.3,3.5,0.1,12.1*,0.3,4.0
Cc1ccccc1-c1cc2c(nn1)-c1ccccc1C2=O,-19.8,7.2*,0.1,-0.1,1.5*,5.1,0.6,6.2*
O=C(/C=C/c1ccc(-c2ccccc2[N+](=O)[O-])o1)c1ccco1,19.1,7.9*,1.1,-0.5,0.4,4.0,-0.2,2.4
O=C(/C=C/c1ccccc1O)c1ccc(Cl)cc1,66.0*,6.8*,-1.1,0.6,0.7,8.6,0.0,4.2
COCCn1c(SCC(=O)N2CCCCCC2)nc2c([nH]c3ccccc32)c1=O,37.9,7.2*,0.7,0.9,0.3,2.9,-0.3,0.3
Cc1nc2cc(NC(=O)CCS(=O)(=O)c3ccccc3)ccc2s1,17.1,7.8*,3.7,4.0*,-0.3,11.5*,0.8,3.5
CN(C)C(=S)N=Nc1[nH]c2ccccc2c1O,63.9*,7.3*,nt,1.3,1.4*,12.7*,0.1,3.3
CC(C)CCN1CCN(Cc2cc3ccccc3[nH]2)CC1CCO (configuration not stated),25.4,6.9*,0.1,0.4,0.3,-0.3,-0.2,7.0*
COc1cccc2c(C)cc(N3CCCCCC3)nc12,5.4,1.7,4.0,-0.1,-1.8,3.4,nt,nt
